Measurements published in the antibiotic and cytotoxicity screens of Wong et al. (2023).
About 3,300 (8.5%) of roughly 39,000 compounds were called active. What follows is part of a selection rich in actives, with near analogues and random picks from the rest.

Each compound was assayed on HepG2 (assay: cytotoxicity call (relative viability < 0.9)). Conditions: 10 µM.

| SMILES | cytotoxicity call |
| --- | --- |
| C[C@@H]1CN([C@H](C)CO)C(=O)c2cccc(NC(=O)c3nc4ccccc4s3)c2O[C@H]1CN(C)C(=O)Nc1ccc(C(F)(F)F)cc1 | inactive |
| Cc1ccc(S(=O)(=O)N(C)C[C@@H]2Oc3ncc(C#CCC(C)C)cc3C(=O)N([C@@H](C)CO)C[C@H]2C)cc1 | active |
| C[C@H]1[C@H]([Si](C)(C)F)[C@@H](CCO)O[C@]12C(=O)N(Cc1ccccc1)c1ccc(N3C(=O)c4ccccc4Oc4ccccc43)cc12 | inactive |
| COCC(=O)Nc1ccc2c(c1)C(=O)N(C)[C@H]1CC[C@@H](CC(=O)N3CCc4ccccc4C3)O[C@H]1CO2 | inactive |
| C[C@@H]1CN([C@@H](C)CO)C(=O)c2cccc(NS(=O)(=O)c3cccs3)c2O[C@H]1CN(C)Cc1ccc(Cl)c(Cl)c1 | inactive |
| C[C@@H]1CN([C@@H](C)CO)C(=O)c2c(c3ccccc3n2C)-c2ccccc2CO[C@H]1CN(C)C(=O)NC1CCCCC1 | inactive |
| COc1cccc(S(=O)(=O)N2C[C@@H](O)COC[C@@H]3O[C@H](CC(=O)N4CCN(C)CC4)CC[C@H]32)c1 | inactive |
| C[C@H]1CN([C@@H](C)CO)C(=O)Cc2cc(NC(=O)Nc3cccc4ccccc34)ccc2O[C@H]1CN(C)C(=O)Nc1ccc2c(c1)OCO2 | inactive |
| C[C@H](CO)N1C[C@H](C)[C@H](CN(C)C(=O)Nc2cccc3ccccc23)Oc2ccc(NC(=O)NC3CCCCC3)cc2CC1=O | inactive |
| Cc1cc(C(=O)Nc2cccc3c2O[C@H](CN(C)S(=O)(=O)c2cccs2)[C@@H](C)CN([C@H](C)CO)C3=O)n(C)n1 | inactive |
| O=C(C[C@H]1C=C[C@@H](NC(=O)C2CC2)[C@@H](CO)O1)NCCCN1CCOCC1 | inactive |
| O=C(C[C@H]1CC[C@H]2[C@@H](COC[C@@H](O)CN2Cc2cc(F)ccc2F)O1)N[C@H]1CCN(Cc2ccccc2)C1 | active |
| COc1ccc(S(=O)(=O)N(C)C[C@@H]2Oc3ccc(NC(=O)Cn4cnnn4)cc3C(=O)N([C@H](C)CO)C[C@H]2C)cc1 | inactive |
| C[C@@H]1CN([C@@H](C)CO)C(=O)c2cc(C#Cc3ccccc3F)cnc2O[C@@H]1CN(C)S(=O)(=O)c1ccccc1 | inactive |
| C[C@@H]1CCCCO[C@@H](CN(C)C(=O)c2ccccc2)[C@@H](C)CN([C@@H](C)CO)C(=O)c2cc(NS(=O)(=O)c3ccc(Cl)cc3)ccc2O1 | inactive |
| O=C(C[C@H]1CC[C@@H]2[C@H](COC[C@H](O)CN2C(=O)Nc2ccc(Cl)c(Cl)c2)O1)NCc1ccncc1 | inactive |
| C[C@H]1CCCCO[C@H](CN(C)C(=O)Nc2ccc(C(F)(F)F)cc2)[C@@H](C)CN([C@@H](C)CO)C(=O)c2cc(N(C)C)ccc2O1 | inactive |
| COc1ccc(NC(=O)N(C)C[C@@H]2OCCCC[C@@H](C)Oc3ccc(NC(=O)Nc4ccc(C(F)(F)F)cc4)cc3C(=O)N([C@H](C)CO)C[C@@H]2C)cc1 | inactive |
| C[C@H](CO)N1C[C@H](C)[C@@H](CN(C)Cc2ccc(Cl)c(Cl)c2)Oc2c(NS(=O)(=O)c3ccccc3)cccc2C1=O | active |
| C[C@H](CO)N1C[C@H](C)[C@@H](CN(C)S(=O)(=O)c2ccccc2)Oc2cc(C#Cc3ccncc3)ccc2S1(=O)=O | active |
| CC(C)(C)OC(=O)CC[C@@]12N=C(c3ccc(OCCCO)cc3)O[C@@H]1c1ccccc1CN(C(=O)c1ccccc1)C2=O | active |
| CCC(=O)N1CCC[C@H](C(=O)O)C1 | inactive |
| C[C@@H]1CCCCO[C@H](CN(C)Cc2ccc(Cl)c(Cl)c2)[C@@H](C)CN([C@H](C)CO)C(=O)c2cc(NC(=O)c3ccccc3)ccc2O1 | inactive |
| C[C@@H]1CN([C@@H](C)CO)C(=O)c2cc(NS(=O)(=O)c3ccc(F)cc3)ccc2O[C@@H](C)CCCCO[C@H]1CN(C)S(=O)(=O)c1ccc(Cl)cc1 | inactive |

| SMILES | cytotoxicity call |
| --- | --- |
| CN1CCN(C2=Nc3cc(Cl)ccc3Nc3ccccc32)CC1 | inactive |
| COC(=O)[C@@]12CC[C@@H](C)[C@@H](C)[C@@H]1C1=CC[C@H]3[C@@]4(C)CC[C@@H](OC(C)=O)C(C)(C)[C@@H]4CC[C@@]3(C)[C@@]1(C)CC2 | inactive |
| COc1ccc2c3c([nH]c2c1)[C@H](CO)N(C[C@]13CCN(CCc2ccccc2)CC1)C(=O)CN1CCOCC1 | inactive |
| C[C@@H]1CN([C@H](C)CO)S(=O)(=O)c2ccc(C#C[C@@H](C)O)cc2O[C@H]1CN(C)C(=O)c1ccncc1 | inactive |
| O=C(Nc1ccno1)NN1CCOCC1 | inactive |
| Cc1noc(C)c1S(=O)(=O)Nc1cccc2c1O[C@@H](CN(C)Cc1ccc3c(c1)OCO3)[C@@H](C)CN([C@H](C)CO)C2=O | inactive |
| C[C@@H]1CN([C@H](C)CO)C(=O)c2cc(NS(=O)(=O)c3cccs3)ccc2O[C@@H](C)CCCCO[C@@H]1CN(C)S(=O)(=O)c1ccc(Cl)cc1 | active |
| COc1ccc(S(=O)(=O)Nc2ccc3c(c2)CC(=O)N([C@H](C)CO)C[C@@H](C)[C@@H](CN(C)Cc2ccc(Oc4ccccc4)cc2)O3)cc1 | active |
| COc1ccc2c3c([nH]c2c1)[C@H](CO)N(C[C@]13CCN(CC1)S(=O)(=O)C)C(=O)Nc1ccc(cc1)F | inactive |
| COc1ccc(CN(C)C[C@H]2OCCCC[C@H](C)Oc3ccc(NC(=O)NC4CCCCC4)cc3C(=O)N([C@H](C)CO)C[C@H]2C)cc1 | inactive |
| Cc1cn(-c2cc(NC(=O)c3ccc(C)c(Nc4nccc(-c5cnccn5)n4)c3)cc(C(F)(F)F)c2)cn1 | inactive |
| C[C@@H]1CN([C@H](C)CO)C(=O)Cc2cc(NC(=O)c3ccncc3)ccc2O[C@@H]1CN(C)Cc1ccc(Oc2ccccc2)cc1 | inactive |
| CN(C)S(=O)(=O)N1CCN(CC(=O)Nc2ccc(Br)cc2)CC1 | inactive |
| COc1ccc(S(=O)(=O)Nc2ccc3c(c2)C(=O)N([C@@H](C)CO)C[C@H](C)[C@@H](CN(C)Cc2ccc(Cl)c(Cl)c2)OCCCC[C@@H](C)O3)cc1 | active |
| COc1ccc2c3c([nH]c2c1)[C@@H](CO)N(Cc1ccc(cc1)Cl)C[C@]13CCN(CC1)Cc1nccs1 | inactive |
| C[C@H]1CN([C@@H](C)CO)C(=O)Cc2cc(NC(=O)NC3CCCCC3)ccc2O[C@@H]1CN(C)Cc1ccc(C(=O)Nc2ccccc2N)cc1 | inactive |
| COc1cccc(S(=O)(=O)N[C@H]2CC[C@@H](CC(=O)NC3CCC3)O[C@@H]2CO)c1 | inactive |
| C[C@H]1CN([C@@H](C)CO)C(=O)c2cc(NC(=O)CCCN(C)C)ccc2O[C@@H]1CN(C)C(=O)Nc1ccccc1 | inactive |
| C[C@@H]1CN([C@@H](C)CO)C(=O)Cc2cc(NC(=O)Nc3cccc4ccccc34)ccc2O[C@@H]1CN(C)C(=O)NC1CCCCC1 | active |
| O=C(C[C@H]1CC[C@@H]2[C@H](COC[C@H](O)CN2C(=O)c2ccccc2F)O1)N1CCN(c2ccccc2)CC1 | inactive |
| C[C@@H]1CCCCO[C@@H](CN(C)C(=O)Nc2ccc(F)cc2)[C@H](C)CN([C@H](C)CO)C(=O)c2cc(NC(=O)c3ccncc3)ccc2O1 | inactive |
| COc1ccc(S(=O)(=O)N(C)C[C@H]2Oc3ccc(NC(=O)C4CC4)cc3C(=O)N([C@@H](C)CO)C[C@@H]2C)cc1 | active |
| Cc1ccc(O)cc1 | inactive |
| C[C@@H]1CCCCO[C@@H](CN(C)S(=O)(=O)c2cccs2)[C@@H](C)CN([C@H](C)CO)C(=O)c2cc(NC(=O)CCCCCC(=O)Nc3ccccc3N)ccc2O1 | inactive |

| SMILES | cytotoxicity call |
| --- | --- |
| C[C@@H]1CCCCO[C@H](CN(C)S(=O)(=O)c2ccc(F)cc2)[C@@H](C)CN([C@H](C)CO)C(=O)c2cc(NC(=O)Nc3ccc(C(F)(F)F)cc3)ccc2O1 | active |
| C[C@H](CO)N1C[C@H](C)[C@@H](CN(C)Cc2ccc3c(c2)OCO3)OCCCC[C@H](C)Oc2ccc(NC(=O)Cc3ccccc3)cc2C1=O | inactive |
| C[C@@H]1CCCCO[C@H](CN(C)Cc2ccc(Cl)c(Cl)c2)[C@H](C)CN([C@@H](C)CO)C(=O)c2cc(NS(=O)(=O)c3ccc(F)cc3)ccc2O1 | active |
| COc1ccc(COC[C@]23NC(=S)N[C@H](c4ccccc4O2)[C@@H]3CO[Si](C)(C)C(C)(C)C)cc1 | inactive |
| COc1ccc(NC(=O)Nc2ccc3c(c2)C(=O)N([C@H](C)CO)C[C@H](C)[C@H](CN(C)Cc2ccc(C(=O)Nc4ccccc4N)cc2)O3)cc1 | inactive |
| CCCC#Cc1cnc2c(c1)C(=O)N([C@H](C)CO)C[C@H](C)[C@@H](CN(C)S(=O)(=O)c1cn(C)cn1)O2 | inactive |
| O=C(Nc1ccccc1)Nc1ccccc1 | inactive |
| Cn1c(=O)[nH]c(=O)c2c1ncn2CCNCc1ccco1 | inactive |
| CC[C@@]1(C)N[C@H](C(=O)O)CS1 | inactive |
| Cc1cc(C(=O)Nc2cccc3c2O[C@H](CN(C)Cc2ccncc2)[C@@H](C)CN([C@H](C)CO)C3=O)n(C)n1 | inactive |
| O=C(c1ccccc1Cl)n1c2ccccc2c2ccccc21 | active |
| Cc1noc(C)c1NC(=O)Nc1ccc2c(c1)C(=O)N([C@@H](C)CO)C[C@@H](C)[C@@H](CN(C)Cc1ccncc1)OCCCC[C@H](C)O2 | inactive |
| CC(C)NC(=O)Nc1cccc2c1O[C@@H](CN(C)Cc1ccc(-c3ccccc3)cc1)[C@@H](C)CN([C@@H](C)CO)C2=O | inactive |
| C[C@@H]1CCCCO[C@@H](CN(C)C(=O)NC2CCCCC2)[C@H](C)CN([C@H](C)CO)C(=O)c2cc(NC(=O)NC3CCCCC3)ccc2O1 | inactive |
| O=C(CCCCCCC(=O)Nc1ccc([C@H]2O[C@@H](COc3ccccc3)C[C@H](c3ccccc3)O2)cc1)NO | inactive |
| CN(Cc1ccc(/C=C/C(=O)Nc2ccc(-c3cccs3)cc2N)cc1)CC12CC3CC(CC(C3)C1)C2 | inactive |
| COc1ccc(S(=O)(=O)N(C)C[C@H]2OCCCC[C@H](C)Oc3ccc(NC(=O)Nc4ccc(C(F)(F)F)cc4)cc3C(=O)N([C@H](C)CO)C[C@H]2C)cc1 | inactive |
| Cc1ccc(S(=O)(=O)Nc2ccc3c(c2)C(=O)N([C@@H](C)CO)C[C@H](C)[C@@H](CN(C)S(=O)(=O)c2ccc(F)cc2)O3)cc1 | inactive |
| C[C@@H]1CN([C@H](C)CO)C(=O)c2cc(NS(=O)(=O)c3ccccc3)ccc2O[C@@H](C)CCCCO[C@H]1CN(C)C(=O)C1CCCCC1 | inactive |
| C[C@H]1CN([C@@H](C)CO)C(=O)c2c(c3ccccc3n2C)-c2ccccc2CO[C@@H]1CN(C)C(=O)c1ccc(F)cc1 | inactive |
| C[C@H]1CN([C@@H](C)CO)S(=O)(=O)c2ccc(C#CC3CC3)cc2O[C@@H]1CN(C)C(=O)c1cccc(F)c1 | inactive |
| C[C@@H]1CN([C@@H](C)CO)C(=O)c2cc(NS(=O)(=O)c3ccccc3)ccc2O[C@@H](C)CCCCO[C@H]1CN(C)C(=O)c1ccccc1 | inactive |
| CCCN(C)C[C@@H]1OCCCC[C@H](C)Oc2ccc(NC(=O)Nc3ccc(F)cc3)cc2C(=O)N([C@@H](C)CO)C[C@@H]1C | inactive |
